Consider eight molecules from PubChem BioAssay (NCI).

Compounds without any hit were thinned out: in the full panel of roughly 83,000, 20% have a hit.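 Each cell line was grown in a 96-well plate and treated with one concentration of compound for 48 hours. Values below 10 were considered active.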 A number with no mark means an inactive call. Calls of active or inactive are those of the source.

Among the test systems are HCT-15 colon; HT29 colon; SNB-75 CNS; SNB-19 CNS; U251 CNS; PC-3 prostate; SK-MEL-5 melanoma; UACC-62 melanoma; LOX IMVI melanoma; SK-MEL-28 melanoma; SK-MEL-2 melanoma; EKVX NSCLC; SN12C renal; UO-31 renal; TK-10 renal; ACHN renal; CAKI-1 renal; A498 renal; CCRF-CEM leukemia; MOLT-4 leukemia.
Holding throughout (assay): NCI-60 one-dose screen, 48 h (100 = growth as untreated, 0 = no growth, -100 = all killed)
Common to all, as to conditions: 10 µM unless noted

With `N/C(=N\c1nc2ccccc2s1)NC(=NC1CCCCC1)NC1CCCCC1`, the growth is 1.34% (active) in the experiment on HCT-15 colon; 6.19% (active) in the experiment on HT29 colon; 23.1% in the experiment on SNB-75 CNS; 4.28% (active) in the experiment on SNB-19 CNS; -56.2% (active) in the experiment on U251 CNS; 24.2% in the experiment on PC-3 prostate. In addition, the growth in the experiment on SK-MEL-5 melanoma is -74.8% (active); with UACC-62 melanoma it was 52.8%; in the experiment on LOX IMVI melanoma it was -100% (active); in the experiment on SK-MEL-28 melanoma, -73.8% (active); with SK-MEL-2 melanoma, 41%; in the experiment on EKVX NSCLC, 45.7%. The growth in the experiment on SN12C renal was 33.8%; with UO-31 renal, 20.1%; in the experiment on TK-10 renal it was 69.2%; with ACHN renal, 17.1%; in the experiment with CAKI-1 renal, 23.2%; in the experiment with A498 renal, 45.8%. The growth with CCRF-CEM leukemia is -1.74% (active); with MOLT-4 leukemia, 4% (active).
Consider `NC(=S)N/N=C/c1cn(-c2ccccc2)nc1-c1cc2ccccc2oc1=O`, for which the growth is 28.2% in the experiment with HCT-15 colon; 14.7% with HT29 colon; 8.48% (active) in the experiment on SNB-75 CNS; 56.6% with SNB-19 CNS; 45.2% in the experiment on U251 CNS; 67.5% in the experiment on PC-3 prostate. For the same molecule, the growth was 46.3% in the experiment with SK-MEL-5 melanoma; 34.2% in the experiment with UACC-62 melanoma; 46.3% in the experiment with LOX IMVI melanoma; 69.7% with SK-MEL-28 melanoma; 39.2% in the experiment with SK-MEL-2 melanoma; 75.3% in the experiment with EKVX NSCLC. For the same molecule, the growth is 63.1% with SN12C renal; 50.7% with UO-31 renal; 77.2% in the experiment with TK-10 renal; 77.4% in the experiment on ACHN renal; 44.1% with CAKI-1 renal; -6.2% (active) in the experiment with A498 renal. The values for the growth with CCRF-CEM leukemia and with MOLT-4 leukemia were 53.7% and 33.4%, respectively.
For `CCN(C(=O)N1CCN(c2cc3c(cc2F)c(=O)c(C(=O)O)cn3C2CC2)CC1)c1nc(-c2ccc(C)cc2)cs1`, the growth was 8.05% (active) in the experiment with HCT-15 colon; 3.55% (active) with HT29 colon; 30.5% in the experiment on SNB-75 CNS; 18.8% in the experiment on SNB-19 CNS; 16.3% with U251 CNS; 10.8% in the experiment with PC-3 prostate. The growth with SK-MEL-5 melanoma is -32.8% (active); in the experiment on UACC-62 melanoma it was -3.01% (active); in the experiment on LOX IMVI melanoma, 7.36% (active); in the experiment on SK-MEL-28 melanoma, 34.1%; with SK-MEL-2 melanoma it was -1.1% (active); in the experiment with EKVX NSCLC, 14.3%. The growth with SN12C renal is 5.47% (active); with UO-31 renal, 5.96% (active); with TK-10 renal it was 38.3%; with ACHN renal, 6.68% (active); with CAKI-1 renal, 7.79% (active); in the experiment with A498 renal, -2.94% (active). Besides, the values for the growth in the experiment on CCRF-CEM leukemia and in the experiment on MOLT-4 leukemia were 21.4% and 14.3%, respectively.
Consider `CCCCNC1=C(OCC)C(=O)c2ccccc2C1=O`, for which the growth with HCT-15 colon was 94.3%; in the experiment on HT29 colon it was 123%; with SNB-75 CNS, 96.1%; with SNB-19 CNS it was 100%; in the experiment on U251 CNS it was 99.7%; in the experiment with PC-3 prostate it was 94.4%. Further, the growth in the experiment on SK-MEL-5 melanoma is 91.9%; in the experiment with UACC-62 melanoma, 97.5%; in the experiment with LOX IMVI melanoma, 68.8%; in the experiment on SK-MEL-28 melanoma, 114%; in the experiment on SK-MEL-2 melanoma, 104%; in the experiment with EKVX NSCLC it was 104%. In addition, the growth with SN12C renal is 97.2%; in the experiment on UO-31 renal, 91.5%; with TK-10 renal, 145%; with ACHN renal it was 105%; in the experiment with CAKI-1 renal, 110%; with A498 renal, 37.4%. For the same molecule, the results for the growth in the experiment with CCRF-CEM leukemia and in the experiment with MOLT-4 leukemia were 100% and 108%, respectively.
For the molecule `CCN(CC)CCOc1ccc(Nc2ncc3cc(-c4ccc(O)cc4)c(=O)n(C)c3n2)cc1`, the growth with HCT-15 colon was 19.7%; in the experiment on HT29 colon, 14.8%; in the experiment on SNB-75 CNS, 27.7%; in the experiment on SNB-19 CNS it was 62.4%; with U251 CNS, 53.9%; with PC-3 prostate, -49.3% (active). Moreover, the growth in the experiment on SK-MEL-5 melanoma is 92.9%; with UACC-62 melanoma, 93.3%; in the experiment on LOX IMVI melanoma, -11.7% (active); with SK-MEL-28 melanoma, 55.7%; with SK-MEL-2 melanoma it was 97.7%; in the experiment on EKVX NSCLC it was 74%. The growth in the experiment on SN12C renal is 39.9%; in the experiment with UO-31 renal, 10.5%; in the experiment on TK-10 renal it was 81.2%; in the experiment on ACHN renal, 26%; in the experiment with CAKI-1 renal it was 26.4%; with A498 renal, 69.4%. The growth is -8.41% (active) in the experiment with CCRF-CEM leukemia and 5.99% (active) with MOLT-4 leukemia.
Regarding `COc1ccc(Cc2cnc(NC(=O)c3sc4ccccc4c3Cl)s2)cc1`, the growth with HCT-15 colon was 15.9%; in the experiment with HT29 colon, 8.15% (active); in the experiment with SNB-75 CNS, 9.6% (active); in the experiment on SNB-19 CNS, 50.7%; in the experiment with U251 CNS, 20.8%; with PC-3 prostate, 31.5%. The growth in the experiment on SK-MEL-5 melanoma is 27.8%; with UACC-62 melanoma, 35.7%; in the experiment with LOX IMVI melanoma, 45.9%; in the experiment on SK-MEL-28 melanoma, 62.1%; in the experiment with SK-MEL-2 melanoma, 43.9%; in the experiment on EKVX NSCLC, 40.8%. The growth in the experiment on SN12C renal was 28.7%; with UO-31 renal, 48.4%; with TK-10 renal, 63.1%; in the experiment on ACHN renal, 41.3%; in the experiment with CAKI-1 renal, 41.9%; with A498 renal it was 21.3%. Besides, the growth in the experiment with CCRF-CEM leukemia was 21%; in the experiment with MOLT-4 leukemia, 14.8%.
Consider `O=C1NC(=O)c2c1c1c3ccccc3[nH]c1c1oc3cc(Br)ccc3c21`, for which the growth in the experiment with HCT-15 colon was 70.4%; with HT29 colon, 76.9%; in the experiment on SNB-75 CNS it was 31.4%; in the experiment on SNB-19 CNS, 72.8%; in the experiment with U251 CNS it was 65.5%; with PC-3 prostate, 42.3%. For the same molecule, the growth in the experiment on SK-MEL-5 melanoma is 55.9%; with UACC-62 melanoma it was 48.5%; in the experiment with LOX IMVI melanoma, 59.9%; in the experiment on SK-MEL-28 melanoma, 92.6%; in the experiment on SK-MEL-2 melanoma, 96.9%; in the experiment on EKVX NSCLC it was 69.9%. Also, the growth in the experiment on SN12C renal is 78.7%; with UO-31 renal it was 36.9%; in the experiment on TK-10 renal it was 126%; in the experiment on ACHN renal, 55.2%; in the experiment with CAKI-1 renal it was 38.7%; in the experiment on A498 renal, 26.5%. Besides, the figures for the growth in the experiment with CCRF-CEM leukemia and in the experiment with MOLT-4 leukemia were 50.9% and 40.4%, respectively.
In the case of `CC[C@H](C)[C@H](NC(=O)[C@H](CCCNC(=N)N)NC(=O)[C@H](Cc1c[nH]c2ccccc12)NC(=O)[C@@H](NC(=O)[C@H](CCCCN)NC(=O)[C@H](CCCCN)NC(=O)[C@@H](NC(=O)[C@@H](NC(=O)[C@@H](NC(=O)[C@H](CCCCN)NC(=O)[C@H](Cc1ccccc1)NC(=O)[C@H](CCCCN)NC(=O)[C@H](CCCCN)NC(=O)[C@H](Cc1ccccc1)NC(=O)[C@@H](NC(=O)[C@@H](N)CCCCN)[C@@H](C)CC)[C@@H](C)O)[C@@H](C)CC)[C@@H](C)CC)C(C)C)C(=O)N[C@@H](Cc1ccccc1)C(=O)NCC(=O)N[C@@H](CCCNC(=N)N)C(=O)N[C@@H](Cc1ccccc1)C(N)=O`, the growth was -43% (active) with HCT-15 colon; -35.7% (active) in the experiment with HT29 colon; -34% (active) with SNB-75 CNS; -35.9% (active) in the experiment on SNB-19 CNS; -44.1% (active) with U251 CNS; -25.9% (active) in the experiment with PC-3 prostate. In addition, the growth is 3.57% (active) with SK-MEL-5 melanoma; -65.7% (active) in the experiment on UACC-62 melanoma; -11% (active) in the experiment on LOX IMVI melanoma; -31.7% (active) in the experiment with SK-MEL-28 melanoma; -37.5% (active) in the experiment on SK-MEL-2 melanoma; -71% (active) in the experiment on EKVX NSCLC. For the same molecule, the growth is -56.1% (active) in the experiment on SN12C renal; -68.2% (active) in the experiment with UO-31 renal; -69.4% (active) in the experiment with TK-10 renal; -54.7% (active) in the experiment with ACHN renal; -52.2% (active) in the experiment on CAKI-1 renal; -40.9% (active) in the experiment on A498 renal. Moreover, the growth with CCRF-CEM leukemia is 17.6%; in the experiment on MOLT-4 leukemia, 29%.
